Most compounds without a hit are left out; they make up all but 3.7% or so of the library.
esBAF inh – inhibitors of esBAF chromatin remodeling in mouse ES cells. Bmi1-luciferase knock-in reporter, 24 h; 100% = twice the neutral-well signal. reporter increase, % at 12.5 µM. 350,000 compounds, 2% hits; in the data active means activation above about 40%; inconclusive means no clear call, values can overlap the other calls;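 further: 0% = median of the plate's neutral control wells and 100% = double that signal; a rise in the Bmi1 reporter signal indicates esBAF inhibition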
Wnt bcat act – activates Wnt/beta-catenin signaling in a reporter cell assay. activation, % at 9.35 µM. activator, plate reader. 300,000 compounds, 1.2% hits; in the data active means activation above about 30%, passing the limit was not always enough; inconclusive means no clear call, values can overlap the other calls;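 further: 0% = neutral control wells and 100% = positive control wells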
MITF TRPM1 HTS – MITF TRPM1 promoter activation in melanoma cells | SK-MEL-5 TRPM1-promoter luciferase, 24 h; % of positive control, neutral wells = 0 | activation, % at 12.5 µM | 300,000 compounds, 0.75% hits;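 active means mean activation of at least 80% with every replicate also reaching 80%; inconclusive means mean reaches 80% but some replicate falls short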;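 further: 0% = neutral control wells and 100% = parthenolide positive control wells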
rRNA inh HTS – selective bacterial rRNA inhibition in E. coli; E. coli WT GFP vs humanized-ribosome RFP mutants, fluorescence, 24 h; stronger effect = lower value; DMSO median 0, no signal -100; GFP signal change (wild-type ribosome), % (no concentration beside the values); 350,000 compounds, 1.6% hits; AID 720706;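 active means significant combined selectivity score with lowered wild-type GFP, culture density cut under 30%, mutant RFP and density less affected; inactive means any of these conditions unmet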
AF4-AF9 inh – inhibitors of human MLL-AF4/AF9 interaction | P42568 | AlphaScreen, biotin-AF4 peptide binding to FLAG-AF9 | inhibition, % at 10 µM | 350,000 compounds, 0.47% hits | AID 651704;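 active means every replicate reaching a set inhibition limit, whatever the replicate mean, cut at about 25% in these data; inconclusive means mean inhibition reaches that limit but some replicates miss it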;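 further: 0% = plate neutral control median and 100% = total signal loss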
Target sequence (P42568 whole entry, looked up): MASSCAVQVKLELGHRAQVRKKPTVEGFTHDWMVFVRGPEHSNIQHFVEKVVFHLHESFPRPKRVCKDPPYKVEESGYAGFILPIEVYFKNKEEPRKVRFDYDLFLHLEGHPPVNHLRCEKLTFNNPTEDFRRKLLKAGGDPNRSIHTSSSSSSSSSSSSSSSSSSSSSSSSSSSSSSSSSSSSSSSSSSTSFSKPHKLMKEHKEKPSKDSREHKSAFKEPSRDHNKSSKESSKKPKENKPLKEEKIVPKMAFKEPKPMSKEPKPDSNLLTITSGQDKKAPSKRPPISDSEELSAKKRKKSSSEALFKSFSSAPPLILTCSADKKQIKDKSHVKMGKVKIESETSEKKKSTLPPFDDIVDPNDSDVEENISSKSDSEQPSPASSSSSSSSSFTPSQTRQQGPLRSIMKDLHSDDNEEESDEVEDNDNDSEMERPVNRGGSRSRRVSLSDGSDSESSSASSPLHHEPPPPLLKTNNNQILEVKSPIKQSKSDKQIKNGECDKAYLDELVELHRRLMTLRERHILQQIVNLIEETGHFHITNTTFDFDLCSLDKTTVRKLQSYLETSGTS
* = called active by the depositor.

`Cc1ccc(S(=O)(=O)NCC[C@H]2CC[C@H](NC(=O)c3cccnc3)[C@@H](CO)O2)cc1` gave esBAF inh 2, rRNA inh HTS -2 and AF4-AF9 inh -2.
For COc1ccc(C(=O)NCC(C)(C)CNC(=O)c2ccc(OC)c(OC)c2)cc1OC the results were Wnt bcat act -4, MITF TRPM1 HTS 1 and AF4-AF9 inh 0.
For Fc1ccccc1Nc1nc2ccccc2o1 the results were esBAF inh -4, Wnt bcat act 0, MITF TRPM1 HTS 100*, rRNA inh HTS 8 and AF4-AF9 inh -1.
For CCc1cc2c(=O)c(-c3ccc4c(c3)OCCO4)coc2cc1OC(=O)c1ccco1 the results were esBAF inh -6 and Wnt bcat act 67*.
CC(C)(C)c1csc(NC(=O)Cc2ccc(S(=O)(=O)N3CCOCC3)s2)n1 was read as esBAF inh 43*, Wnt bcat act -4, MITF TRPM1 HTS -6, rRNA inh HTS -10 and AF4-AF9 inh 1.
Screening COC(=O)C[C@H]1CC[C@@H]2[C@@H](COc3ccc(NS(=O)(=O)c4ccc(F)cc4)cc3C(=O)N2C)O1 returned esBAF inh 3, rRNA inh HTS -3 and AF4-AF9 inh -1.
For O=S(=O)(NC1CCCC1)c1ccc(S(=O)(=O)N(Cc2cccs2)CC2CCCO2)cc1 (stereo not drawn) the results were esBAF inh -2, Wnt bcat act -3, MITF TRPM1 HTS -7, rRNA inh HTS -30* and AF4-AF9 inh -17.
CCOC(=O)c1ccc(N/C=C\C(=O)c2cccc(OC)c2)cc1 was read as MITF TRPM1 HTS 96*.
Cc1noc(C)c1S(=O)(=O)N1CCCC(C(=O)NCCc2ccc(Cl)cc2)C1 (stereo not drawn) was read as esBAF inh 6 and MITF TRPM1 HTS 7.
Screening CC12c3ccccc3C(c3ccccc31)C1C(=O)N(c3ccncc3)C(=O)C12 (stereo not drawn) returned esBAF inh -7, Wnt bcat act 0, MITF TRPM1 HTS -9, rRNA inh HTS -14 and AF4-AF9 inh 3.
`Cc1cccc(C)c1NC(=O)COC(=O)c1cc(=O)[nH]c2ccccc12` gave esBAF inh 0, Wnt bcat act 0, MITF TRPM1 HTS -2, rRNA inh HTS 6 and AF4-AF9 inh -3.
For C[C@H](NC(=O)C[C@@H]1CC[C@H]2[C@@H](COC[C@H](O)CN2C)O1)c1ccccc1 the results were esBAF inh -1, rRNA inh HTS 10 and AF4-AF9 inh -3.
Screening CCOc1ccc(/C=N/O)cc1 returned esBAF inh 8, Wnt bcat act 7 and MITF TRPM1 HTS 14.
For CNC(=O)/C(C#N)=C/c1ccc(-c2nc3ccccc3s2)o1 the results were Wnt bcat act 43*, rRNA inh HTS 14 and AF4-AF9 inh 2.
Screening Nc1nc(N)c(Cc2ccc(Cl)cc2Cl)c(N)n1 returned Wnt bcat act -1, MITF TRPM1 HTS -8, rRNA inh HTS -29* and AF4-AF9 inh 2.
O=C(c1ccc(Cl)c(S(=O)(=O)N2CCOCC2)c1)N1CCN(c2ccccc2F)CC1 was read as esBAF inh 0, Wnt bcat act -3, MITF TRPM1 HTS -3, rRNA inh HTS -2 and AF4-AF9 inh -2.
Screening COc1ccccc1-c1cc(C(=O)N2CCCC2)no1 returned esBAF inh -59, Wnt bcat act 37*, MITF TRPM1 HTS 51, rRNA inh HTS -2 and AF4-AF9 inh -3.
Screening Cc1onc(-c2ccccc2Cl)c1C(=O)O/N=C(\N)c1ccccc1 returned esBAF inh -4, Wnt bcat act -1, MITF TRPM1 HTS -1, rRNA inh HTS -4 and AF4-AF9 inh -3.
`CSCCC(NC(=O)c1ccco1)C(=O)N(C)CC(=O)Nc1ccccc1Br` (stereo not drawn) gave esBAF inh 0, Wnt bcat act -2, MITF TRPM1 HTS -6, rRNA inh HTS 6 and AF4-AF9 inh -10.
For COC(=O)c1c(C)[nH]c(C(=O)CSc2nnnn2-c2ccccc2)c1C the results were esBAF inh 48*, Wnt bcat act -3 and MITF TRPM1 HTS -2.
Cc1cc(OCc2cc(C(=O)N(C)C(C)c3ccccn3)no2)cc(C)c1Cl (stereo not drawn) was read as esBAF inh 57*, Wnt bcat act 20, MITF TRPM1 HTS 30, rRNA inh HTS -12 and AF4-AF9 inh -5.
COc1cccc(NC(=O)N(C)C[C@@H]2Oc3ncc(C#Cc4cccnc4)cc3C(=O)N([C@H](C)CO)C[C@H]2C)c1 was read as esBAF inh 3, rRNA inh HTS -1 and AF4-AF9 inh -3.
Nc1nc(-c2ccc(Cl)cc2)nnc1-c1ccc(Br)cc1 was read as esBAF inh 52*, Wnt bcat act 51*, MITF TRPM1 HTS 77, rRNA inh HTS 8 and AF4-AF9 inh -1.
`C[C@@H]1CN([C@@H](C)CO)C(=O)Cc2cc(NC(=O)Cn3cnnn3)ccc2O[C@@H]1CN(C)CC1CCCCC1` gave esBAF inh -1, rRNA inh HTS 4 and AF4-AF9 inh 1.
CCSc1nnc(NC(=O)C2CCCCC2)s1 was read as esBAF inh 44*.
O=C(NCCc1ccc(F)cc1)NC12CC3CC(CC(C3)C1)C2 was read as esBAF inh 72*, Wnt bcat act 52*, MITF TRPM1 HTS 58, rRNA inh HTS -6 and AF4-AF9 inh -2.
For O=C(Nc1ccccc1)C1=C[C@@H](c2ccc(C(F)(F)F)cc2)C[C@@H](OCCCCO)O1 the results were esBAF inh 50*, Wnt bcat act 12, MITF TRPM1 HTS 62, rRNA inh HTS 11 and AF4-AF9 inh 4.
Screening COc1cc(/C=C(\C#N)C(=O)NCC2CCCO2)c([N+](=O)[O-])cc1OC (stereo not drawn) returned esBAF inh -9, Wnt bcat act 3 and MITF TRPM1 HTS 2.
For Cc1cccc2nc(COc3ccc4ccccc4c3Br)cn12 the results were Wnt bcat act 0, MITF TRPM1 HTS 100*, rRNA inh HTS -27* and AF4-AF9 inh 5.
Screening Cc1ccc(C(=O)Nc2cc3c(cc2Cl)OCCCO3)cc1 returned esBAF inh 69* and MITF TRPM1 HTS 72.
C/C(=N/Nc1ccc([N+](=O)[O-])cc1)c1c[nH]c2ccccc12 was read as esBAF inh 58*, Wnt bcat act -3, rRNA inh HTS 8 and AF4-AF9 inh 4.
CSc1n[nH]c(-c2ccc(C(F)(F)F)cc2)n1 was read as esBAF inh 41*, Wnt bcat act 21, MITF TRPM1 HTS 41 and AF4-AF9 inh 2.
Screening Cc1cc(=O)oc2cc(NS(=O)(=O)c3ccccc3)ccc12 returned Wnt bcat act 52*, rRNA inh HTS -4 and AF4-AF9 inh -3.
`Cc1[nH]n(-c2ccccc2)c(=O)c1C(c1ccc(C(=O)O)cc1)c1c(C)[nH]n(-c2ccccc2)c1=O` gave Wnt bcat act -1, MITF TRPM1 HTS -4, rRNA inh HTS -19* and AF4-AF9 inh 7.
CC1=NC(=O)C(N=Nc2cccc(C(=O)O)c2)N1c1ccccc1 (stereo not drawn) was read as Wnt bcat act 2, MITF TRPM1 HTS -78, rRNA inh HTS -31* and AF4-AF9 inh 3.
Screening CNC(=O)C[C@H]1CC[C@H]2[C@@H](COC[C@@H](O)CN2Cc2ccc(C(F)(F)F)cc2)O1 returned esBAF inh 1, rRNA inh HTS 4 and AF4-AF9 inh -6.

Bioassay records deposited in PubChem BioAssay by Broad Institute.
